This note sets out measurements from PubChem BioAssay (NCI).

Some test systems named below: NCI-H23 lung; NCI-H226 lung; NCI-H322M lung; HOP-62 NSCLC; NCI-H460 lung; HOP-92 NSCLC; NCI-H522 lung; A549/ATCC NSCLC; 786-0 renal; COLO 205 colon; DU-145 prostate; K-562 leukemia; MALME-3M melanoma; MDA-MB-231 breast; RXF 393 renal; SF-268 CNS; SF-295 CNS; SF-539 CNS; UACC-257 melanoma; M14 melanoma.
What all share (assay): NCI-60 one-dose screen, 48 h (100 = growth as untreated, 0 = no growth, -100 = all killed)
Conditions in all cases: 10 µM unless noted

Molecules are shown by their SMILES. About 83,000 compounds went through this panel and 20% of them were active in at least one assay; those are over-represented in the sample as a whole.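 Negative percent growth values reflect cell death: -40 means 40% of the cells present at the start died, and -100 means all died.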 Values without a mark were called inactive. Activity calls are given as the source filed them. Rule for the calls: active = growth percent below 10; inactive = the rest.

For `COc1cccc2c1[C@H](OC)[C@]13O[C@@]1(C2=O)[C@H](O)[C@H](C)[C@@](O)(C(=O)[C@@H]1O[C@H]1C)[C@@H]3O`, the growth in the assay on NCI-H23 lung is -63.9% (active); with NCI-H226 lung it was -54.4% (active); in the assay on NCI-H322M lung, 1.69% (active); in the assay with HOP-62 NSCLC, -26% (active); in the assay on NCI-H460 lung, -33.2% (active); in the assay with HOP-92 NSCLC, -16.8% (active). Further, the growth with NCI-H522 lung was -31.9% (active); in the assay on A549/ATCC NSCLC it was -16.7% (active); with 786-0 renal it was -16.9% (active); with COLO 205 colon it was -44.9% (active); with DU-145 prostate it was -20.6% (active); with K-562 leukemia, -27% (active). For the same compound, the growth in the assay on MALME-3M melanoma was -56.7% (active); in the assay with MDA-MB-231 breast, -1.86% (active); in the assay on RXF 393 renal, -77.3% (active); with SF-268 CNS, -24.7% (active); in the assay on SF-295 CNS, -21.8% (active); in the assay on SF-539 CNS, -29% (active). The growth in the assay with UACC-257 melanoma was -28.3% (active); in the assay with M14 melanoma, -89.7% (active).

For `CC[C@]12CC(C(=O)OC)=C3Nc4ccccc4[C@@]34CCN(C14)[C@@H]1c3cc4c(cc3O[C@@H]1[C@H]2O)NC1=C(C(=O)OC)C[C@@]2(CC)C3N(CC[C@@]143)C[C@H]1O[C@H]12` (stereo not given in full), the growth in the assay on NCI-H23 lung was 10.2%; in the assay with NCI-H226 lung, 18.9%; with NCI-H322M lung it was 28.8%; in the assay on HOP-62 NSCLC, 29%; in the assay with NCI-H460 lung, 15.3%; in the assay on HOP-92 NSCLC it was -2.19% (active). Further, the growth with NCI-H522 lung was 1.97% (active); with A549/ATCC NSCLC it was 21.9%; in the assay with 786-0 renal, 23.2%; in the assay on COLO 205 colon, -1.32% (active); with DU-145 prostate, 41.9%; with K-562 leukemia it was 6.04% (active). The growth is 5.67% (active) in the assay on MALME-3M melanoma; 22.2% in the assay with MDA-MB-231 breast; -17.9% (active) in the assay with RXF 393 renal; 29.4% with SF-268 CNS; 9.12% (active) in the assay on SF-295 CNS; 15.5% with SF-539 CNS. In addition, the growth in the assay with UACC-257 melanoma is 24.8%; in the assay with M14 melanoma, 17.6%.

With `CC(C)(O)c1cncc(-c2ccc3ncc(C#N)c(N4CCc5cc(F)c(Cl)cc54)c3c2)c1`, the growth with NCI-H23 lung was 26.8%; with NCI-H226 lung it was -6.33% (active); with NCI-H322M lung it was 11%; with HOP-62 NSCLC, 1.17% (active); in the assay on NCI-H460 lung it was 11.1%; in the assay with HOP-92 NSCLC it was -8.73% (active). The growth in the assay with NCI-H522 lung is -2.54% (active); in the assay with A549/ATCC NSCLC, 6.02% (active); with 786-0 renal it was 8.75% (active); in the assay on COLO 205 colon it was 14.5%; in the assay on DU-145 prostate, 11.7%; in the assay with K-562 leukemia, 29.6%. The growth was -12.8% (active) in the assay on MALME-3M melanoma; 20.4% in the assay on MDA-MB-231 breast; -34.1% (active) in the assay on RXF 393 renal; 21.5% in the assay on SF-268 CNS; -10.9% (active) in the assay on SF-295 CNS; -15% (active) with SF-539 CNS. Also, the growth in the assay on UACC-257 melanoma is 11%; with M14 melanoma, 10.3%.

Regarding `C#C[C@]1(O)CC[C@H]2[C@@H]3CC=C4c5sc(N(C)c6ccccc6)nc5CC[C@]4(C)[C@H]3CC[C@@]21C`, the growth with NCI-H23 lung is 86.6%; in the assay on NCI-H226 lung, 96.4%; in the assay with NCI-H322M lung, 103%; in the assay on HOP-62 NSCLC, 101%; in the assay with NCI-H460 lung, 61.9%; in the assay with HOP-92 NSCLC it was 139%. The growth is 87.2% in the assay with NCI-H522 lung; 69% with A549/ATCC NSCLC; 57.1% with 786-0 renal; 66.8% in the assay with COLO 205 colon; 95.4% in the assay on DU-145 prostate; 2.88% (active) in the assay on K-562 leukemia. Moreover, the growth was 110% in the assay with MALME-3M melanoma; 98.6% with MDA-MB-231 breast; 75.8% in the assay with RXF 393 renal; 88% in the assay on SF-268 CNS; 68.8% in the assay on SF-295 CNS; 48.7% in the assay on SF-539 CNS. The growth with UACC-257 melanoma was 90.8%; in the assay on M14 melanoma it was 54.3%.

In the case of `Oc1[nH]c2ccc(Cl)cc2c1N=Nc1nc(N=Nc2c(O)[nH]c3ccc(Cl)cc23)nc(N2CCOCC2)n1`, the growth in the assay on NCI-H23 lung is 17.2%; in the assay with NCI-H226 lung it was 57.3%; with NCI-H322M lung it was 78.1%; in the assay on HOP-62 NSCLC, 37.6%; in the assay with NCI-H460 lung, 88.2%; with HOP-92 NSCLC, 26%. Moreover, the growth is 5.09% (active) with NCI-H522 lung; 101% in the assay with A549/ATCC NSCLC; 73.7% with 786-0 renal; 48.7% with COLO 205 colon; 88.4% with DU-145 prostate; 32.9% in the assay with K-562 leukemia. Also, the growth was 56.4% with MALME-3M melanoma; 36.3% in the assay on MDA-MB-231 breast; 13.7% in the assay with RXF 393 renal; 49.1% in the assay on SF-268 CNS; 45.7% with SF-295 CNS; 16% in the assay with SF-539 CNS. Further, the growth in the assay with UACC-257 melanoma was 82%; in the assay with M14 melanoma, 77.5%.

`CC(O)c1cccc(/C(N)=N/C(N)=N/c2nc3ccccc3s2)c1` (stereo not given): the growth in the assay with NCI-H23 lung was 91.6%; in the assay with NCI-H226 lung, 85.9%; in the assay with NCI-H322M lung, 97.4%; in the assay with HOP-62 NSCLC, 98.6%; in the assay with NCI-H460 lung, 85.4%; with HOP-92 NSCLC it was 97.6%. The growth in the assay on NCI-H522 lung is 96.9%; in the assay with A549/ATCC NSCLC it was 82%; in the assay with 786-0 renal, 101%; in the assay on COLO 205 colon, 109%; in the assay with DU-145 prostate, 96.8%; in the assay on K-562 leukemia, 72%. Besides, the growth with MALME-3M melanoma was 97%; in the assay with MDA-MB-231 breast, 94.9%; in the assay with RXF 393 renal, 104%; in the assay with SF-268 CNS it was 94.3%; with SF-295 CNS it was 86.7%; in the assay on SF-539 CNS, 96.8%. Further, the growth is 103% in the assay with UACC-257 melanoma and 94.4% in the assay with M14 melanoma.

As to `O=C(CCCCCCNC(=O)C(O)(O)C(F)(F)F)Nc1ccc(Cl)cc1`, the growth in the assay with NCI-H23 lung was 24.3%; with NCI-H226 lung it was 66.6%; in the assay on NCI-H322M lung, 44%; in the assay on HOP-62 NSCLC, 4.42% (active); in the assay on NCI-H460 lung, 23.3%; with HOP-92 NSCLC, 6.13% (active). In addition, the growth is -22.3% (active) with NCI-H522 lung; 20.7% in the assay with A549/ATCC NSCLC; 35.7% with 786-0 renal; -57.4% (active) with COLO 205 colon; 17.6% in the assay with DU-145 prostate; 14.4% in the assay on K-562 leukemia. For the same compound, the growth in the assay with MALME-3M melanoma is 9.88% (active); with MDA-MB-231 breast, 36.2%; with RXF 393 renal, -23.7% (active); with SF-268 CNS it was 22%; in the assay on SF-295 CNS, 0.336% (active); with SF-539 CNS, 28.6%. In addition, the figures for the growth in the assay on UACC-257 melanoma and in the assay on M14 melanoma were 31% and 34.4%, respectively.
